Shown are actives, neighbours in structure and some others; about 1.5% of the full set was active somewhere.
MbtI inh: MbtI salicylate synthase inhibition | P9WFX0 | purified MbtI enzyme, fluorescence intensity read-out | inhibition, % (concentration not given with the values) | 100,000 tested, 0.89% active | AID 493033; in the data active = inhibition mostly above about 56%, no sharp cut-off; inactive = mostly below about 77%
Target sequence (P9WFX0 whole entry, looked up): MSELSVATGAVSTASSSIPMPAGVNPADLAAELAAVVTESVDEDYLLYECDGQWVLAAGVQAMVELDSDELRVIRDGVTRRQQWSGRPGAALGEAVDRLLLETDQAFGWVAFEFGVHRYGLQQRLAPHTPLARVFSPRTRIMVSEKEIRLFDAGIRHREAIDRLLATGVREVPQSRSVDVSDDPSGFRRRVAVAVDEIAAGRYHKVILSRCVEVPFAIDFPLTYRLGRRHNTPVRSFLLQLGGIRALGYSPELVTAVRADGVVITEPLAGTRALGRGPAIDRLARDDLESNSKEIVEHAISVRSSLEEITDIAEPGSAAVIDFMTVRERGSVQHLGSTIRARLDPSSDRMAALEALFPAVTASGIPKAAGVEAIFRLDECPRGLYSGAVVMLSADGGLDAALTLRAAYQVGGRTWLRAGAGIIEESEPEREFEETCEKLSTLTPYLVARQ
Polio RdRp inh: inhibitors of poliovirus RNA polymerase binding and polymerization | poliovirus polymerase elongation, fluorescence polarization; hits give low values | % elongation, % (compound at 16.7 µg/mL) | 150,000 tested, 0.66% active; in the data active = % elongation below about 90%
AID504770: E. coli YBA685 growth inhibition, screen for V. cholerae RctB inhibitors. E. coli YBA685 rctB-dependent plasmid, OD600 growth, 3 h; hits give low values. AID 504770. 130,000 tested, 0.27% active. z-score (no concentration beside the values); in the data active = z-score below about -2, passing the limit was not always enough
MenB inh: inhibitors of Mycobacterium tuberculosis MenB enzyme | P9WNP5 | MenB enzyme assay, absorbance read-out | inhibition, % (no concentration beside the values) | 100,000 tested, 0.43% active; in the data active = inhibition above about 21%, passing the limit was not always enough
Numbers without * were called inactive; x = not tested or not shown.

SMILES | MbtI inh | Polio RdRp inh | AID504770 | MenB inh
CC1CCN(C(=O)C23CCC(C)(C(=O)O2)C3(C)C)CC1 (configuration not stated) | 1 | 102 | 1.4 | 8
CSC(=Nc1cc(C(F)(F)F)cc(C(F)(F)F)c1)N1CCOCC1 | x | x | 0.95 | x
Cc1oc(-c2ccccc2F)cc1CO | 54 | x | 0.7 | -18
Nn1c(-c2ccco2)n[nH]c1=S | 63 | 106 | 1.2 | -19
CCOC(=O)c1c(NC(=O)c2cc(CC)on2)sc(C)c1C | x | 90* | x | x
CCOc1ccc(/C=N/O)cc1 | 10 | 104 | 0.6 | 26*
O=C(O)C1C2C=CC(C2)C1C(=O)Nc1cccc(Br)c1 (configuration not stated) | -3 | 97 | 0 | 26*
Cc1oc(-c2ccccc2)nc1Cn1c(SCc2cccc(Cl)c2)nc2ccncc21 | 3 | 105 | -0.6 | -47
O=C(CCNS(=O)(=O)c1ccccc1)N1CCCC1 | -8 | 102 | 0.25 | 2
CC(C)NC(=S)N/N=C/c1cccc(O)c1 | 16 | 104 | -0.35 | -7
O=C(Cn1c(=O)n(-c2ccc(F)cc2)c(=O)c2oc3ccccc3c21)NC1CCCCC1 | -6 | 102 | -1.2 | -19
Cc1ccccc1CSCC(=O)Nc1ccc(O)cc1C(=O)O | -90 | 103 | -1.1 | -5
CCc1cccc(NC(=O)C2COc3ccccc3O2)c1 (configuration not stated) | 8 | 102 | -0.3 | -5
Cn1nc(C(=O)N2CCN(c3ccc(Cl)cc3)CC2)c2c1-c1ccccc1SC2 | x | 110 | x | x
CCOC(=O)CC1=Nn2c(nnc2C2CCCCC2)SC1 | 3 | 105 | -0.45 | -16
c1ccc2[nH]c(SN3CCCCC3)nc2c1 | 97* | 100 | 0.1 | -8
O=C1CCCC(O)=C1N=Nc1ccc(C(=O)O)cc1 | 6 | 76* | 1.5 | -180
C=CCn1c(=O)[nH]c2nc3cc(N=CN(C)C)c(C)cc3nc2c1=O | -4 | 88 | -0.3 | -21
S=c1[nH]ncn1/N=C/c1ccccc1 | 86* | 100 | 0.65 | 8
CC1Cc2cc(C(=O)NCC(c3ccco3)N3CCCC3)ccc2N1S(C)(=O)=O (configuration not stated) | 5 | 101 | -0.05 | -18
O=C(O)c1cccnc1SC1CC(=O)N(c2ccc(Cl)cc2)C1=O (configuration not stated) | 66* | 105 | 0.1 | -17
CCOC(=O)c1[nH]c(COC(C)=O)cc1C | x | 106 | -1 | -8
CCn1cc(C(=O)O)c(=O)c2cc(F)c(N3CCNCC3)cc21 | 163 | 100 | -4.7* | -9
N#CC1=C2SCN(C3CCCCC3)CN2C(=O)CC1c1c(F)cccc1Cl (configuration not stated) | x | 69* | x | x
CC(C)(C)C1CCc2onc(C(=O)Nc3sc4c(c3C#N)CCCC4)c2C1 (configuration not stated) | x | 82* | x | x
SMILES | MbtI inh | Polio RdRp inh | AID504770 | MenB inh
Nc1nc2c(s1)CCc1c-2cnn1-c1ccccc1 | x | 42* | -0.65 | 3
COC(=O)c1nn(-c2ccc(OC)cc2)c(=O)c2c(N)sc(C)c12 | 77* | 83* | 1.1 | -55
CC(C)Cn1c(=O)c2sccc2n2c(=S)sc(-c3ccccc3)c12 | 68* | 95 | -1 | -11
CC(C)(C)c1ccccc1N1C(=O)C=CC1=O | x | x | -1.6 | x
O=C(NCc1cccc2ccccc12)c1ccc2c3c(cccc13)CC2 | x | 102 | 1.4 | 7
S=C(S)N1CCCC1 | 96* | 108 | -3.5* | -60
CCN1CCN(c2ncc3c(n2)CCN(Cc2cc(F)cc(F)c2)C3)CC1 | x | 86* | x | x
COc1cc(C2CC(=O)N3CN(Cc4ccccc4)CSC3=C2C#N)cc(Br)c1O (configuration not stated) | 53 | 101 | 0.3 | -13
CCOC(=O)c1ccc(NC(=O)CCc2c(C)nc3c(-c4ccc(F)cc4)c(C)nn3c2C)cc1 | x | 104 | x | x
NC(=NCCCCCCN=C(N)/N=C(\N)Nc1ccc(Cl)cc1)/N=C(\N)Nc1ccc(Cl)cc1 | 24 | 100 | -5* | -5
CSc1ccccc1C(=O)NCCCN1CCOCC1 | -18 | 101 | -0.75 | 0
CC1(C)Cc2ccccc2-c2nnc(SCC(=O)N3CCCCC3)n21 | -15 | 102 | -0.6 | -26
Cc1ccccc1NC(=O)c1sc(N)c(C(N)=O)c1C | 87* | 97 | -1.1 | -19
Cc1nn(CCC#N)c2c1P(=S)(N1CCCCC1)OC(c1ccccc1)=N2 (configuration not stated) | 51 | 90* | 0.55 | -57
NC(=O)CSc1nnc(COc2ccccc2Cl)n1C1CC1 | -9 | x | -0.5 | -24
Nc1n[nH]c(C2CCCCC2)n1 | -2 | 101 | 0.05 | -54
O=C1NC(=S)C(=C2CCCC2)S1 | 77* | 89 | 0.55 | -27
O=C(CCC(=O)c1ccc(F)cc1)c1ccc(F)cc1 | -13 | 105 | -0.25 | 3
COc1ccc(OC)c(-c2nnc3n(Cc4ccc(C)cc4)c(=O)c4ccccc4n23)c1 | x | 64* | x | x
CCc1ccccc1NC(=O)CCC(=O)O | -9 | 100 | 0.6 | 32*
CN(C)S(=O)(=O)N=C1C=CC(=NS(=O)(=O)N(C)C)C=C1 | 10 | 88* | -0.15 | -3
COc1ccc(Nc2ncn[nH]2)cc1 | x | x | -1 | x
COc1ccc(S(=O)(=O)N2CCN(C)CC2)c(Cl)c1Cl | -3 | 101 | -0.35 | 8
N#Cc1sccc1CSc1ccc(Cl)cc1 | x | x | 0.8 | x
CC1Cc2ccccc2N1C(=O)C1CCN(S(=O)(=O)c2ccc(-n3cnnn3)cc2)CC1 (configuration not stated) | 2 | 102 | 0.3 | 39*
SMILES | MbtI inh | Polio RdRp inh | AID504770 | MenB inh
N#CC1=C2SCN(C3CCCCC3)CN2C(=O)CC1c1ccc(Br)cc1 (configuration not stated) | x | 95 | x | x
O=C(N[C@@H](CO)[C@H](O)c1ccc([N+](=O)[O-])cc1)C(Cl)Cl | -15 | 101 | -2.7* | -5
O=C(O)Cn1cc(C=C2C(=O)NC(=O)NC2=O)c2ccccc21 | x | 111 | -0.25 | -249
O=C(N=Nc1c(O)[nH]c2cc3c(cc12)OCCCO3)C1CCCCC1 | 3 | 99 | -0.75 | -5
C=CCc1cccc(O)c1O | 89* | 101 | -0.05 | x
O=c1sn(-c2ccc(F)c(Cl)c2)c(=O)n1C1Cc2ccccc2C1 | 83* | 95 | -3.3* | 9
O=C(OCC(=O)N1CCCC1=O)c1cccc(-n2cccc2)c1 | -3 | 103 | -0.05 | -33
Cc1c(C(=O)OCC(=O)c2cccs2)oc2ccccc12 | 12 | 108 | 1.3 | -24
CCCCn1c(=S)[nH]c2cc(Cl)ccc2c1=O | 12 | 102 | 0.65 | 18
Cc1cc(C(=O)OCC(=O)c2ccc3[nH]c(=O)[nH]c3c2)c2ccccc2n1 | -3 | 90* | -0.25 | -10
C=CCC1Cc2ccccc2C(CC=C)N1 (configuration not stated) | -3 | 100 | -0.1 | 39*
CCOC(=O)c1s/c(=N/N=C(C)C)n(C)c1C | 56* | 102 | -0.8 | -15
COc1ccc(C2C(C#N)=C(N)SC3C(=O)N(c4ccc(Br)cc4)C(=O)C32)cc1 (configuration not stated) | x | 77* | 0.25 | -8
N=C(N)Cc1c(Cl)cccc1Cl | x | x | 3 | x
c1ccc2nc(Sc3ncn[nH]3)c(Sc3ncn[nH]3)nc2c1 | x | 85* | 0.35 | -16
Cc1noc(C)c1-n1sc(=O)n(CC2CC2)c1=O | 99* | 93 | -0.8 | 15
S=c1[nH]nc(-c2ccccc2)n1-c1ccccc1 | 3 | 101 | 0.05 | -17
